# PubChem BioAssay (NCI)
# This is part of a sample that, as a whole, favours compounds with a hit. Of some 83,000 tested, about 20% had one in any assay.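 96-well plates, one dose, 48 hours. Percent growth reported; active if below 10.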 Values without a mark were called inactive. Active and inactive are the calls of the source.
# Tests used:
# Assay in all cases: NCI-60 one-dose screen, 48 h (100 = growth as untreated, 0 = no growth, -100 = all killed)
# Conditions in all cases: 10 µM unless noted
# NCI-H23 lung = test system: NCI-H23 lung
# NCI-H226 lung = test system: NCI-H226 lung
# NCI-H322M lung = test system: NCI-H322M lung
# HOP-62 NSCLC = test system: HOP-62 NSCLC
# NCI-H460 lung = test system: NCI-H460 lung
# HOP-92 NSCLC = test system: HOP-92 NSCLC
# NCI-H522 lung = test system: NCI-H522 lung
# A549/ATCC NSCLC = test system: A549/ATCC NSCLC
# 786-0 renal = test system: 786-0 renal
# COLO 205 colon = test system: COLO 205 colon
# DU-145 prostate = test system: DU-145 prostate
# K-562 leukemia = test system: K-562 leukemia
# MALME-3M melanoma = test system: MALME-3M melanoma
# MDA-MB-231 breast = test system: MDA-MB-231 breast
# RXF 393 renal = test system: RXF 393 renal
# SF-268 CNS = test system: SF-268 CNS
# SF-295 CNS = test system: SF-295 CNS
# SF-539 CNS = test system: SF-539 CNS
# UACC-257 melanoma = test system: UACC-257 melanoma
# M14 melanoma = test system: M14 melanoma
SMILES,growth (NCI-H23 lung) [%],growth (NCI-H226 lung) [%],growth (NCI-H322M lung) [%],growth (HOP-62 NSCLC) [%],growth (NCI-H460 lung) [%],growth (HOP-92 NSCLC) [%],growth (NCI-H522 lung) [%],growth (A549/ATCC NSCLC) [%],growth (786-0 renal) [%],growth (COLO 205 colon) [%],growth (DU-145 prostate) [%],growth (K-562 leukemia),growth (MALME-3M melanoma) [%],growth (MDA-MB-231 breast) [%],growth (RXF 393 renal) [%],growth (SF-268 CNS) [%],growth (SF-295 CNS) [%],growth (SF-539 CNS),growth (UACC-257 melanoma) [%],growth (M14 melanoma) [%]
CCn1cc(Cc2cc(C(=O)Nc3cc4cc(OC)c(OC)cc4c(C)n3)ccc2Cl)cn1,52,30.8,102,39.8,76.3,47.1,17.6,38.9,51.7,46.4,55.3,34.4%,63.4,36.3,73.2,49.3,39.7,8.23% (active),40.9,32.6
Nc1ncnc2c1N=C(c1ccc(Cl)cc1)CC(c1cccc(Nc3ccnc4cc(Cl)ccc34)c1)N2 (stereo not given),66.8,87.5,84.1,70.4,75.6,44.7,93.8,84.5,67.5,66.2,83.2,-0.992% (active),84.8,63.5,34.1,53.4,67,76%,105,64.8
CN1CC(c2ccc(Br)cc2)C(C(=O)c2ccc(Br)cc2)C12C(=O)Nc1ccccc12 (stereo not given),67.7,73.5,89.9,69,73.3,70.2,58.2,59.2,79.2,76.6,83.5,44.8%,81.7,81.7,69.7,69.5,78.5,90.5%,85.5,76
S=c1ccnc[nH]1,103,107,114,109,105,76.2,65.8,98.2,89.7,102,116,113%,123,115,128,113,115,100%,105,96.6
CSc1nc(-c2ccco2)c(C#N)c(=O)n1C,66.1,101,89.6,89.5,105,91.6,100,100,104,97.2,106,101%,88.8,107,112,106,97.9,89.7%,96.9,108
CCOC(=O)/C=C1\S/C(=N\Nc2cc(=O)[nH]c3ccc(Br)cc23)N(c2ccccc2)C1=O,88.1,84.1,90.5,91.2,95.9,81.5,31.4,103,86,46.6,85.2,13.4%,82,86.2,35.2,85.6,100,80.8%,89.9,89.5
COc1cc(C=C2C(=O)NC(=S)NC2=O)cc(CN2CCCC2)c1O,103,103,105,103,109,92.8,96.4,96.6,102,120,113,108%,108,111,103,99.6,104,101%,98.8,109
